Measurements as given in paper PMC4336329 (PLoS ONE, 2015).
Among all 310,000 compounds or so, about 14,000 (4.5%) showed an effect of 50% or more. Effects have a minus sign here. The entries come from a sample that favours strong results as a whole.
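Further: peak tail current of the secondary pulse compared with the same well before compound.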

Each compound was assayed against human ether-à-go-go-related gene (hERG) potassium channel (human, UniProt Q12809) (assay: primary screen, population patch clamp on CHO cells stably expressing hERG; higher = less effect of the substance).
human ether-à-go-go-related gene (hERG) potassium channel, sequence (Q12809 whole entry, looked up): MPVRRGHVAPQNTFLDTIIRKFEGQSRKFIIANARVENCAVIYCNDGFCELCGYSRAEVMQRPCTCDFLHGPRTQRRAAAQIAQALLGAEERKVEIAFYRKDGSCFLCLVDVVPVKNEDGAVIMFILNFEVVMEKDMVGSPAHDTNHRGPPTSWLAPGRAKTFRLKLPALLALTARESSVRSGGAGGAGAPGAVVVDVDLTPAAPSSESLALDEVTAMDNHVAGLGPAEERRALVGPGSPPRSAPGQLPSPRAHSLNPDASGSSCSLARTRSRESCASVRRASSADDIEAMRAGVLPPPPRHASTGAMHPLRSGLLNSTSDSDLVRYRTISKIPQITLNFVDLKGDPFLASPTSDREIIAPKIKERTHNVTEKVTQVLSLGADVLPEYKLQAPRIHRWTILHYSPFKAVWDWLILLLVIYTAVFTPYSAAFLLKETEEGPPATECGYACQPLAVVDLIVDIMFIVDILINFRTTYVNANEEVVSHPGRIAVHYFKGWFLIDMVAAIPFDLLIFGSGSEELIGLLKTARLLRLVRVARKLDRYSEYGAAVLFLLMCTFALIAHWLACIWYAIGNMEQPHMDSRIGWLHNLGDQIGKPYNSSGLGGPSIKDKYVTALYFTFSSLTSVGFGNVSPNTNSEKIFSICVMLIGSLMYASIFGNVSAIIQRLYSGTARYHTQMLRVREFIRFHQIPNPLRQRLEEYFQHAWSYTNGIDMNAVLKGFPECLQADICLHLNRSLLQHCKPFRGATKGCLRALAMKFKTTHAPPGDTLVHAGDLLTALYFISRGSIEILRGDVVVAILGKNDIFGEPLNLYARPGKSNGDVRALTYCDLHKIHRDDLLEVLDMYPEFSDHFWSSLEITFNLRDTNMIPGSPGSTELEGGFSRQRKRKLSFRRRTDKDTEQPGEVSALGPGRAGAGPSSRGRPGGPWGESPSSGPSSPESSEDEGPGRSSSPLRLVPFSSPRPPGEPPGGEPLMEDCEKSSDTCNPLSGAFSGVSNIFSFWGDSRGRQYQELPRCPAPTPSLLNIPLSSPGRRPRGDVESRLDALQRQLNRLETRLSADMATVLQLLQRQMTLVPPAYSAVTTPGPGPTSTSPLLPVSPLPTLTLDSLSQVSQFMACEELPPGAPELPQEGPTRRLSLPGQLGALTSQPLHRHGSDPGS
For `NNC(=O)c1n[nH]c2c1CC(C1CCCCC1)CC2` (stereo not drawn), the “hERG current change (%, negative = inhibition) at 10uM” value was 10.8%. With `OCC[C@H]1C[C@H](O)[C@@H](O)[C@@]2(CCc3ccccc3CO2)O1` the “hERG current change (%, negative = inhibition) at 10uM” value was 7.83%. With `CCOC(=O)C1(Cc2ccccc2)CCN(Cc2cnc(N3CCOCC3)s2)CC1` the “hERG current change (%, negative = inhibition) at 10uM” value was -42.4%. With `Cn1nc(C(=O)OCc2ccccc2F)c2ccccc2c1=O` the “hERG current change (%, negative = inhibition) at 10uM” value was 13%. For `Cc1ccc(CN2CCN(Cc3ccc(C)s3)CC2CCO)cc1` (stereo not drawn), the “hERG current change (%, negative = inhibition) at 10uM” value was -73.3%. With `CC(C)(C)c1ccc(C(=O)NCc2cccnc2)cc1` the “hERG current change (%, negative = inhibition) at 10uM” value was -2.42%. With `CCn1c(SCc2ccc(Cl)c(Cl)c2)nnc1C(C)NC(=O)c1ccc(OC)cc1` (stereo not drawn) the “hERG current change (%, negative = inhibition) at 10uM” value was 10%. With `C/C(=C\c1ccccc1)CN1CCN(c2ccccc2F)CC1` the “hERG current change (%, negative = inhibition) at 10uM” value was 5.01%. `CC(C)CCN1CCN(Cc2ccc(C(F)(F)F)cc2)CC1CCO` (stereo not drawn) was tested, and the “hERG current change (%, negative = inhibition) at 10uM” value was -58.1%. For `O=C(c1cccs1)N1CCC(C(=O)N2CCN(Cc3ccc4c(c3)OCO4)CC2)CC1`, the “hERG current change (%, negative = inhibition) at 10uM” value was -59.9%. `Cc1ccccc1CN1CCC(Oc2ccc(C(=O)N3CCCC3)cc2)CC1` was tested, and the “hERG current change (%, negative = inhibition) at 10uM” value was -13.7%. With `COc1cccc(OCC(O)CN2CCN(C)CC2)c1.O=C(O)C(=O)O` (stereo not drawn) the “hERG current change (%, negative = inhibition) at 10uM” value was 16.2%. `CCN(CC(=O)NCc1cccs1)S(=O)(=O)c1ccc(NC(C)=O)cc1` was tested, and the “hERG current change (%, negative = inhibition) at 10uM” value was -7.22%. In the case of `Cc1ccc(CN2CC(C(=O)Nc3nnc(SCc4c(Cl)cccc4Cl)s3)CC2=O)cc1` (stereo not drawn), the “hERG current change (%, negative = inhibition) at 10uM” value is reported as 14.1%. `Cc1cc(NNC(=O)Nc2cccc(Cl)c2)nc2c1c(C)nn2C` was tested, and the “hERG current change (%, negative = inhibition) at 10uM” value was 3.56%. For `CC(Cc1ccccc1)NC(=O)c1cc([N+](=O)[O-])ccc1Cl` (stereo not drawn), the “hERG current change (%, negative = inhibition) at 10uM” value was -4.69%. `Cc1ccc(C(=O)OCC(=O)Nc2cc(S(C)(=O)=O)ccc2Cl)cc1S(=O)(=O)N1CCCCC1` was tested, and the “hERG current change (%, negative = inhibition) at 10uM” value was -26.9%. With `CCN(CC)CCNCC(=O)Nc1ccc(Cl)cc1C(=O)c1ccccc1.O=C(O)C(=O)O` the “hERG current change (%, negative = inhibition) at 10uM” value was -75.2%. For `CC(C)=CCN1CCN(CCCn2cccn2)CC1CCO` (stereo not drawn), the “hERG current change (%, negative = inhibition) at 10uM” value was -11.8%. For `CCN1CCCC1CNC(=O)c1cc2c(=O)n(C)c3ccccc3c2n1C` (stereo not drawn), the “hERG current change (%, negative = inhibition) at 10uM” value was -18.5%. For `CCc1ccc(C(=O)COC(=O)C2CCN(c3ccc(C(F)(F)F)cn3)CC2)cc1`, the “hERG current change (%, negative = inhibition) at 10uM” value was -18%. For `O=C(Nc1cccc(Cl)c1)N1CCC(CO)(CCOc2ccccc2)CC1`, the “hERG current change (%, negative = inhibition) at 10uM” value was -58.6%. For `O=C(COC(=O)c1ccc(Cl)c(S(=O)(=O)N2CCCCC2)c1)NCC1CCCO1` (stereo not drawn), the “hERG current change (%, negative = inhibition) at 10uM” value was -14.1%. `COc1cc(CNc2ncc(-c3ccc(Br)cc3)n2C)cc(OC)c1OC.O=C(O)C(=O)O` was tested, and the “hERG current change (%, negative = inhibition) at 10uM” value was -49.9%. In the case of `Cc1cc(C)c2cc(CN(CCN(C)C)C(=O)Nc3ccccc3Cl)c(=O)[nH]c2c1`, the “hERG current change (%, negative = inhibition) at 10uM” value is reported as -55.3%. `CN1C(=O)C(=Cc2ccc(-c3cccc(Cl)c3)o2)C(=O)N(C)C1=O` was tested, and the “hERG current change (%, negative = inhibition) at 10uM” value was 10.2%. `O=C(CN1CCN(C(=O)C2COc3ccccc3O2)CC1)Nc1ccc(F)cc1` (stereo not drawn) was tested, and the “hERG current change (%, negative = inhibition) at 10uM” value was -75.7%. `O=C(Nc1ccnn1C1CCN(Cc2cccnc2)CC1)c1ccccc1Cl` was tested, and the “hERG current change (%, negative = inhibition) at 10uM” value was -37.1%. In the case of `CCN(C(=O)CSc1nc2ccccc2o1)C1CCS(=O)(=O)C1` (stereo not drawn), the “hERG current change (%, negative = inhibition) at 10uM” value is reported as -3.25%. `CCC(=O)NCCNc1nc2cc(C)cc(C)c2cc1C#N` was tested, and the “hERG current change (%, negative = inhibition) at 10uM” value was 58.1%. `CCCc1cc(=O)oc2cc(C)cc(OCC(=O)Nc3cccnc3)c12` was tested, and the “hERG current change (%, negative = inhibition) at 10uM” value was -0.927%. For `O=C(N/C(=C/c1ccc(Br)cc1)C(=O)N1CCOCC1)c1cccs1`, the “hERG current change (%, negative = inhibition) at 10uM” value was -5.65%. With `CCCn1c(CN2CCN(c3cccc(Cl)c3)CC2)nc2c1c(=O)n(C)c(=O)n2C` the “hERG current change (%, negative = inhibition) at 10uM” value was -63.6%. With `Nc1nonc1C(=O)OCC(=O)c1ccc(Cl)cc1` the “hERG current change (%, negative = inhibition) at 10uM” value was 4.6%. With `CCCCCC(=O)N/N=C(\C)c1ccc(Cl)cc1` the “hERG current change (%, negative = inhibition) at 10uM” value was 9.87%. With `N#Cc1c(N)nc2c(c1N)CC(CO)O2` (stereo not drawn) the “hERG current change (%, negative = inhibition) at 10uM” value was 22.6%. For `O=C(Nc1ccc(C(=O)N2CCC(O)(c3ccc(Cl)c(C(F)(F)F)c3)CC2)cc1)c1ccc(Br)o1`, the “hERG current change (%, negative = inhibition) at 10uM” value was 8.21%. `CC(=O)c1sc(NC(=O)CSCc2c(C)noc2C)nc1-c1ccccc1` was tested, and the “hERG current change (%, negative = inhibition) at 10uM” value was -27.4%. With `Cc1ccc(C(=O)CN(CCC(=O)O)S(=O)(=O)c2ccc([N+](=O)[O-])cc2)cc1` the “hERG current change (%, negative = inhibition) at 10uM” value was -25.7%. With `COc1ccc([C@H]2CC(=O)C=C(c3ccc4c(c3)OCO4)C2)cc1` the “hERG current change (%, negative = inhibition) at 10uM” value was -22.9%. For `O=C(COc1ccccc1Cl)Nc1ccc(C(=O)c2ccc(C(=O)O)cc2)cc1`, the “hERG current change (%, negative = inhibition) at 10uM” value was 11.7%. In the case of `CCN(CC(=O)NCc1cccs1)C(=O)CCC(=O)c1ccc(F)cc1`, the “hERG current change (%, negative = inhibition) at 10uM” value is reported as -49.7%. In the case of `Cc1ccc(CN(C)C(=O)c2ccccc2Sc2ccccc2C#N)cc1`, the “hERG current change (%, negative = inhibition) at 10uM” value is reported as 23.4%. With `O=c1c(Cl)c(NCc2ccccc2Cl)cnn1C12CC3CC(CC(C3)C1)C2` the “hERG current change (%, negative = inhibition) at 10uM” value was -5.06%. For `CN(C)CCCN(C(=O)c1cc(-c2cccs2)nc2ccccc12)c1nc2c(F)cccc2s1.Cl`, the “hERG current change (%, negative = inhibition) at 10uM” value was -48.8%. For `CCn1cc(C(=O)O)c(=O)c2cc3c(cc21)OCO3`, the “hERG current change (%, negative = inhibition) at 10uM” value was 20.5%. In the case of `Cn1c(=O)n(-c2cccc(Cl)c2)c(=O)n1C`, the “hERG current change (%, negative = inhibition) at 10uM” value is reported as 6.81%. For `Cc1cc(C(=O)N2CCN(c3ccc([N+](=O)[O-])cc3)CC2)no1`, the “hERG current change (%, negative = inhibition) at 10uM” value was -70.6%. For `O=C(NCC1CCCO1)c1ccc(Oc2ccc([N+](=O)[O-])cc2)cc1` (stereo not drawn), the “hERG current change (%, negative = inhibition) at 10uM” value was -60.8%. With `COc1ccc(C2SCC(=O)N2CC23CC4CC(CC(C4)C2)C3)cc1` (stereo not drawn) the “hERG current change (%, negative = inhibition) at 10uM” value was 3.15%. In the case of `COc1ccc(C(=O)N2CCN(Cc3ccccc3C(F)(F)F)CC2)cc1.O=C(O)C(=O)O`, the “hERG current change (%, negative = inhibition) at 10uM” value is reported as -1.25%. In the case of `COc1cccc(C(=O)N2CCCC(CCC(=O)NCc3ccc(F)c(F)c3)C2)c1` (stereo not drawn), the “hERG current change (%, negative = inhibition) at 10uM” value is reported as -17.5%. In the case of `CCc1ccc2nc3nc(C)cc(C)c3c(N)c2c1`, the “hERG current change (%, negative = inhibition) at 10uM” value is reported as 1.12%. With `CCOC(=O)C1=C(C)NC(=O)NC1` the “hERG current change (%, negative = inhibition) at 10uM” value was -3.56%.
